Screening data: PubChem, National Center for Advancing Translational Sciences (NCATS)
PGK inhibitor – inhibitors of T. brucei phosphoglycerate kinase. 0.043% of 380,000 active. Potency, µM (series often up to 57.5 µM), for inactives: at the highest dose activity change, negative = inhibition, usual class: inhibitors. PGK/GAPDH coupled, Kinase-Glo luminescence, 60 min. P07378; also: potency is read from the fitted curve at half-maximal effect; % is scaled to controls: 0 for no effect and ±100 for the full control effect; nearly all actives have a fitted effect of over 60% in size
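Luminescent ATP detection (Kinase-Glo Plus) follows a 60-minute room-temperature incubation, with wells lacking PGK as controls. Buffer: 100 mM TEA (pH 7.6), 5 mM MgCl2, 0.01% Tween-20. Coupling enzyme GAPDH (100 nM final) supplies unstable 1,3-BPG in-well.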
Tb PFK inh – T. brucei PFK enzyme inhibition | O15648 | T. brucei PFK, ADP-Glo luminescence | Potency, µM (titrated, usually from 57.5 µM), inactives show at the highest dose activity, negative = inhibition, hits mostly inhibitors | 0.17% of 330,000 active | AID 485367;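 also: potency is read from the fitted curve at half-maximal effect; 0% = uninhibited 1x PFK enzyme wells and -100% = no-enzyme wells; nearly all actives have a fitted effect of over 60% in size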
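ADP-Glo luminescence quantified ADP after 45 min at room temperature, with 1.25 nM T. brucei PFK, 0.1 mM ATP and 0.5 mM fructose-6-phosphate in pH 8.0 TEA buffer. qHTS titrations up to 57 µM; curves classified by quality.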
TDP1 block – blocks human tyrosyl-DNA phosphodiesterase 1. Q9NUW8. Potency, µM (series often up to 130 µM), inactives show at the top dose activity change, negative = inhibition, actives largely listed as inhibitors. recombinant TDP1, AlphaScreen DNA substrate cleavage. 0.28% of 350,000 active; also: potency is read from the fitted curve at half-maximal effect; % is scaled to controls: 0 for no effect and ±100 for the full control effect; nearly all actives have a fitted effect of over 40% in size
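Tdp1 1 nM final; 15 min RT w/ cpd; substrate 15 nM, 5 min; beads 10 ug/ml, 10 min; AlphaScreen read. Neg ctrl: no enzyme.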
WRN inhibitor – WRN helicase (human) inhibition; Q14191; WRN helicase unwinding, fluorescent forked duplex, kinetic; Potency, µM (top dose mostly 114 µM), without a hit: top-dose activity change, negative = inhibition, hits mostly inhibitors; 0.46% of 360,000 active; AID 651768; also: potency is read from the fitted curve at half-maximal effect; % is scaled to controls: 0 for no effect and ±100 for the full control effect; nearly all actives have a fitted effect of over 55% in size
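Fluorescence dequenching readout, ex 525 nm/em 598 nm, kinetic mode: forked duplex DNA (100 nM final) with adjacent fluorophore and quencher unwound by WRN (20 nM final) with 2 mM ATP. Compound preincubation 15 min, room temperature.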
FEN1 inh-1 – blocks human flap endonuclease 1; AID 588795; Recombinant FEN1 flap cleavage, fluorescence, 15 min; 0.35% of 390,000 active; Potency, µM (top dose mostly 114 µM), for the others: at the highest dose activity change, negative = inhibition, hits mostly inhibitors; also: potency is read from the fitted curve at half-maximal effect; % is scaled to controls: 0 for no effect and ±100 for the full control effect; nearly all actives have a fitted effect of over 65% in size
Target sequence (P39748 whole entry, looked up): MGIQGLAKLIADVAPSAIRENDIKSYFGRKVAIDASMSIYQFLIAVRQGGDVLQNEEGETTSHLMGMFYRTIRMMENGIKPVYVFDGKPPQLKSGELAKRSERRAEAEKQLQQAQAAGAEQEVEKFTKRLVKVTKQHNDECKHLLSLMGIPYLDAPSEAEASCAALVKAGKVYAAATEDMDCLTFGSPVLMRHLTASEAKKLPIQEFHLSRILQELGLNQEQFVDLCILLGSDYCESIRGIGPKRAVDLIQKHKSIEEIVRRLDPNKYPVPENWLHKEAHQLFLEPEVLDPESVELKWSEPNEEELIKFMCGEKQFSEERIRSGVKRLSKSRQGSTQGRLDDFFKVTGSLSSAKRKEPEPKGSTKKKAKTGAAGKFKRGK
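Enzyme 10 nM, 15 min RT preincubation with compound; start with substrate 50 nM final; reads at 0 and 15 min; qHTS titration, four-parameter Hill fit.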
PI5P4K alpha inh – blocks human PI5P4K alpha kinase activity; P48426; PI5P4Kalpha enzyme, ADP-Glo luminescence, 60 min; stronger effect = lower value; max response, %; 1.2% of 330,000 active; AID 652105; active = max response of -50% or lower; inconclusive = between -30% and -50%; inactive = -30% or higher; also: value at the top dose of about 77 µM; % is scaled to controls: 0 for no effect and ±100 for the full control effect
Target sequence (P48426 whole entry, looked up): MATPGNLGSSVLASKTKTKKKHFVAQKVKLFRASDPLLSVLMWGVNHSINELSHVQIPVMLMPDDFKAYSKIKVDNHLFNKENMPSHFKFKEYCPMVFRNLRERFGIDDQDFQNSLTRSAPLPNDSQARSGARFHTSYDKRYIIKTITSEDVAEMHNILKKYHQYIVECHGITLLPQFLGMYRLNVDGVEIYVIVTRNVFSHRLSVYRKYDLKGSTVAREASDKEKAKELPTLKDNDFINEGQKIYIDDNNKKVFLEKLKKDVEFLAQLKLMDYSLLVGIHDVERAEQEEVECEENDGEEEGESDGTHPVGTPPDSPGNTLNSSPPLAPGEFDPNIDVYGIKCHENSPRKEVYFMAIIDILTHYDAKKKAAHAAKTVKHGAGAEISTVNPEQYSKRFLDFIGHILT
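Single end-point luminescence (ADP-Glo) quantified ADP from PI5P4Kalpha turnover; ATP 5 microM final, 1 h at RT, 0.1% CHAPS and 0.28 mM EGTA in HEPES pH 7.4.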
FEN1 inh-2 – FEN1 inhibition, cherry-pick retest; shares compounds with FEN1 inh-1; FEN1 flap cleavage, TAMRA/BHQ2 fluorogenic DNA substrate; Potency, µM, actives largely listed as inhibitors; 79% of 880 active; AID 720498; also: potency is read from the fitted curve at half-maximal effect; nearly all actives have a fitted effect of over 60% in size
Starred values were filed as active, the others as inactive; i = inactive; ? = inconclusive; / = no result given; [ ] = remark or other dose. Shown are actives, neighbours in structure and some others; about 1.5% of the full set was active somewhere. Unless noted, calls follow the shape of the dose curve; as a rule, active = well fitted curve in the direction sought with a large enough effect; inconclusive = small, poorly fitted or top-dose-only effect, or another doubt; inactive = no such curve, though single readings can be large; an effect the other way counts as inactive or inconclusive.

SMILES | PGK inhibitor | Tb PFK inh | TDP1 block | WRN inhibitor | FEN1 inh-1 | PI5P4K alpha inh | FEN1 inh-2
O=C(CNc1cc(S(=O)(=O)N2CCOCC2)ccc1N1CCCC1)Nc1ccc(Cl)cc1 | -4% | / | / | 0% | 6% | 8 | /
Cn1c(N)c(C(=O)COC(=O)c2ccc([N+](=O)[O-])o2)c(=O)n(C)c1=O | -9% | 1% | -9% | -2% | ? | 2 | 8.5*
CCCC[C@]12Cc3cc(OC)c(OC)cc3C(O1)C1=C(O2)C(=O)c2ccccc2C1=O | / | -4%[11.5 µM] | / | / | / | / | /
O=c1cc(CSc2nnnn2-c2ccccc2)nc2nc[nH]n12 | i | 11% | 8% | 1% | 9% | -9 | /
COc1ccc(/C=C2/SC(=S)N(NS(=O)(=O)c3ccccc3)C2=O)cc1 | -3% | 1% | 0% | ? | 5% | ? | /
C=C1C=C(C)n2ncc(C(=O)Nc3ccc(C)cn3)c2N1 | / | / | / | / | -11% | / | /
CC(Sc1nc2sc3c(c2c(=O)n1-c1ccccc1)CCCC3)C(=O)O (centres undefined) | -2% | 2% | -1% | 0% | -3% | 0 | /
COc1ccc(/C=C2\SC(=O)N(CCCC(=O)Nc3ccc(C(=O)O)cc3)C2=O)cc1OC | 6% | 0% | 1% | -7% | 1% | -9 | /
O=C1c2cccc3cccc(c23)C(=O)N1OS(=O)(=O)c1ccc(Br)cc1 | i | 0% | 2% | 8%[11.6 µM] | ? | -2 | 11*
O=C(CCNC(=O)c1ccccc1Cl)Nc1cccc(S(=O)(=O)N2CCCC2)c1 | 8% | -13% | 1% | -7% | 19% | 4 | /
COc1ccc(S(=O)(=O)N2CCOCC2)cc1NC(=O)COC(=O)c1ccc([N+](=O)[O-])s1 | -5% | 0% | 3% | -13%[11.6 µM] | -20% | 19 | 6.7*
CC(=O)Nc1sc2c(c1-c1cc3ccccc3o1)CCNC2 | / | / | / | / | / | / | 34*
O=C(CSc1nc(-c2ccccc2)nc2ccc(F)cc12)Nc1ccc(C(=O)O)cc1 | -20% | -10% | / | -21%[57.1 µM] | ? | ? | 60*
Cc1ccc(S(=O)(=O)ON2C(=O)c3cccc4cccc(c34)C2=O)cc1 | / | 0% | -3% | 11% | 18µM* | -2 | 38*
CC(=O)Nc1sc2c(c1-c1nc3ccccc3s1)CCNC2 | / | / | / | / | / | / | 3.4*
NC(=O)c1ccsc1NC(=O)COC(=O)c1ccc([N+](=O)[O-])o1 | -8% | -5% | -11% | -8% | -2% | -3 | /
O=S(=O)(O)c1cc(Cl)cc(N=Nc2ccc(O)cc2O)c1O | ? | / | / | 50µM* | 56µM* | -98* | 85*
COc1cccc(C2c3c(ncn(-c4ccccc4C#N)c3=N)Oc3ccc4ccccc4c32)c1 (centres undefined) | / | / | 3% | / | / | / | /
Cc1cc2[nH]c3ccccc3c2c(C)n1 | -1% | 0% | 0% | 10% | -25% | 8 | /
Cc1oc2c(CN3CCC(C)CC3)c(O)ccc2c(=O)c1-c1ccccc1 | / | 0% | / | 4% | 3% | 2 | /
CC(=O)Nc1ccc(-n2nnnc2SCC(=O)Nc2cccc(NC(=O)c3ccco3)c2)cc1 | -6% | 0% | / | 9% | ? | 3 | ?
C[C@H](NC(=O)OC(C)(C)C)[C@@H](O)c1ccco1 | / | / | / | / | -2% | / | /
COc1ccc(NC(=O)CN2C(=O)N/C(=C\c3cccn3-c3ccc(C(=O)NC#N)cc3)C2=O)cc1 | / | / | / | / | / | / | 43*
Oc1ccc(/C=N/Nc2ccc(Cl)nn2)c(O)c1O | -9% | -7% | / | ? | ? | -71* | 38*
Cc1ccc(-n2cccc2/C=C2/C(=N)N3C(=NC2=O)SN=C3S(C)(=O)=O)cc1Cl | -9% | -9% | 2% | ? | ? | -74* | 85*
SMILES | PGK inhibitor | Tb PFK inh | TDP1 block | WRN inhibitor | FEN1 inh-1 | PI5P4K alpha inh | FEN1 inh-2
CCc1nc2ccc(C(=O)Nc3ccc(NC(C)=O)cc3)cc2nc1CC | -1% | 5% | 3% | -2% | 2% | -5 | /
CCCN(CCC)CCCNC(=O)c1cc2c(-c3ccc(Cl)cc3)nn(C)c2s1 | -4% | / | 5% | / | ? | / | ?
CCN(C(=O)CSc1nc2cc(S(=O)(=O)N(CC)CC)ccc2n1CC)C1CCS(=O)(=O)C1 (centres undefined) | -1% | -4% | -6%[0.505 µM] | -6% | 1% | -3 | /
C[C@@H]1[C@H](c2ccccc2)OCCS(=O)(=O)N1Cc1ccc(Cl)cc1 | / | / | / | / | -6% | / | /
Cc1ccc2ccccc2n1 | / | / | / | / | 0% | / | /
CCOc1cc(/C=C2\SC(=S)N(C(C(=O)O)c3ccccc3)C2=O)ccc1O (centres undefined) | i | -15% | -3% | 56µM* | ? | -11 | 85*
COc1cc(/C=C/C=C2/CC/C(=C/C=C/c3ccc(O)c(OC)c3)C2=O)ccc1O | ? | / | / | 40µM* | 40µM* | -93* | 43*
COC(=O)C1N2C(=O)N(C)[C@H](C(=O)OC)[C@H]2SC1(C)C (some centres undefined) | / | / | / | / | 19% | / | /
C=CCn1c(SCC(=O)c2ccc(O)c(O)c2)nnc1-c1cccc(OC)c1 | -11% | 0% | -1% | ? | -5% | -20 | /
COc1ccccc1NC(=O)c1nc(SCc2ccccc2F)ncc1Cl | / | / | / | / | 2% | / | /
CC1CCCC(C)N1C(=O)COC(=O)c1ccc([N+](=O)[O-])o1 (centres undefined) | -1% | 1% | -11% | -3% | ? | 1 | 15*
Cc1ccc(-c2cc(C(=O)Nc3ccc(S(=O)(=O)Nc4ncccn4)cc3)[nH]n2)c(O)c1C | -17% | 7% | 3% | ? | ? | -7 | ?
COc1ccc(C(C(=O)NC2CCCCC2)n2c(=O)c(-c3ccco3)nc3ccccc32)cc1 (centres undefined) | / | / | / | -3% | / | ? | /
Cn1c(C(c2cc3ccccc3n2C)c2cc3ccccc3n2C)cc2ccccc21 | / | / | / | / | -5% | / | /
Cc1ccc(C)c(Nc2nc3c(S(=O)(=O)c4ccc(Br)cc4)nnn3c3ccsc23)c1 | -3% | / | / | / | ? | / | ?
Nc1cccc(/C=C/c2ccnc3ccccc23)c1 | / | / | / | / | -15% | / | /
Cn1c(=O)[nH]c(=O)c2c1nc(Br)n2CCCc1ccccc1 | / | 4% | 0% | / | / | / | /
O=C(C[C@@H]1C/C=C\C[C@@H](Cc2ccc(F)cc2)C(=O)OC[C@@H](Cc2ccccc2)NC1=O)N[C@H](CO)Cc1ccccc1 | -7% | 0% | 0% | 5% | -1% | -9 | /
COC(=O)c1c(C)n(-c2ccccc2)c2ccc(O)cc12 | -6% | -8% | 6% | -2% | -9% | / | /
O=C1NN(c2ccccc2)C(=O)/C1=C/c1ccc(Sc2cccc3ccccc23)o1 | -15% | 0% | 8% | ? | ? | ? | /
CC(C)n1c(=O)[nH]c2ccccc21 | -2% | 3% | 1% | -3% | 5% | / | /
CCN(CC)CCNC(=O)c1cc2c(=O)n(C)c3ccccc3c2s1 | i | 0% | / | 43% | 50µM* | -1 | 48*
Nc1nc(Cl)nc2c1ncn2[C@@H]1O[C@H](CO)[C@H](O)C1F (some centres undefined) | / | / | 4% | / | / | / | /
Cc1c(Cl)cnc(NC(=O)COC(=O)c2ccc([N+](=O)[O-])s2)c1Cl | -8% | -11% | -13% | ? | ? | -79* | 8.5*
